Our source for the outcome and AC50 values is PubChem BioAssay (EPA / NIEHS).

Values joined by “and” are separate entries in the source; they are usually repeats but may differ in a detail not shown here. Equal values may be shown once. The source holds several records for some structures; these can differ, active in one and inactive in another. Active and inactive are the calls of the source. How the source made its calls, unless noted: active means hit-call score of the fitted dose curve at least 0.9, where 1 is the maximum; inactive means score below 0.9. Peptide text beside a SMILES is read from it.

For orientation: AC50 means the midpoint of the concentration-response curve, whichever way the signal moves.

Tested on in one assay: not listed separately
Kind of assay: CCTE_Shafer_MEA_dev_network_spike_number: CCTE's Neural Network Formation Assay for Number of Network Spikes, Shafer Lab (AID 2284048).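 Further: synchronized bursts across electrodes counted on days 5 7 9 12 and integrated as AUC.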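 On AC50: fit as a loss of signal meaning fewer network spikes than DMSO.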 The method in brief:
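Extracellular recordings from 16-electrode wells track network formation in rat cortical cultures under continuous treatment from plating. The endpoint is network spike number, expressed as AUC across DIV 5–12 relative to DMSO vehicle.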
`COC(=O)[C@H](Cc1ccccc1)NC(=O)[C@@H](N)CC(=O)O` (H-Asp-Phe-OMe): the call was inactive.
For the molecule `Cc1c(C(=O)c2c[nH]n(C)c2=O)ccc(S(C)(=O)=O)c1C1=NOCC1`, the molecule was classed as inactive.
Same read-out and setting: the same measure for `Cc1noc(NS(=O)(=O)c2ccc(N)cc2)c1C`: “inactive”.
The same measure, in the same setting: then `CCCCNS(=O)(=O)c1ccccc1`, with “inactive”.
`C[N+](C)(C)CCCNS(=O)(=O)C(F)(F)C(F)(F)C(F)(F)C(F)(F)C(F)(F)C(F)(F)C(F)(F)C(F)(F)F`: the concentration at half-maximal activity (AC50) was 1.43 µM (active) and the molecule was called inactive.

Tested on in another assay: not listed separately
Kind of assay: CCTE_Shafer_MEA_dev_network_spike_peak: CCTE's Neural Network Formation Assay for Mean Number of Electrodes in Network Spike, Shafer Lab (AID 2284049).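 On AC50: fitted for loss of signal meaning fewer electrodes in network spikes than DMSO.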 The method in brief:
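Continuous 12-day exposure of rat cortical cultures, starting at plating, on MEA plates. Endpoint: electrodes participating in network-spike peaks, AUC across DIV 5–12, DMSO as negative control.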
For `COC(=O)[C@H](Cc1ccccc1)NC(=O)[C@@H](N)CC(=O)O` (H-Asp-Phe-OMe), the molecule was classed as inactive.
With `Cc1c(C(=O)c2c[nH]n(C)c2=O)ccc(S(C)(=O)=O)c1C1=NOCC1`, the result was inactive.
Turning to `Cc1noc(NS(=O)(=O)c2ccc(N)cc2)c1C`, the molecule was classed as inactive.
For `CCCCNS(=O)(=O)c1ccccc1`, the AC50 is 78.5 µM (active).
On the same count and under the same terms, then `C[N+](C)(C)CCCNS(=O)(=O)C(F)(F)C(F)(F)C(F)(F)C(F)(F)C(F)(F)C(F)(F)C(F)(F)C(F)(F)F`, with 1.11 µM (active) and 1.4 µM (active).

The test system of another assay is DIO2 (gene 1734). The assay can be described thus: CCTE_GLTED_hDIO2: CCTE's human Deiodinase 2 (DIO2) Inhibition Assay, Great Lakes Toxicology and Ecology Division (GLTED) Lab (AID 2284050; active means hit-call score of the fitted dose curve at least 0.9, where 1 is the maximum). The gist of the method: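 Inhibition is judged by reduced iodide release: uninhibited human DIO2 frees iodide from substrate over 3 h, measured afterward by Sandell-Kolthoff colorimetry. Iodinated chemicals or nitrite, iron and thiocyanate may interfere.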
Turning to `CCCCC/C=C\C/C=C\CCCCCCCC(=O)O`, the AC50 was 36.8 µM (active).
The same measure, in the same setting: the same measure for `O=c1c(O)c(-c2ccc(O)cc2O)oc2cc(O)cc(O)c12`: 55.4 µM (active); for `CCCCCCCOC(=O)c1ccc(O)cc1`: 106 µM (active).
Still for that read-out and setting: then `C/C=C/C=C/CCCCCCCO`, with 19.9 µM (active); and `CCCCCCCCCCCCCCCCCCOS(=O)(=O)O`, with 40.6 µM (active).
On the same count and under the same terms, the same measure for `CCCCCCCCCCCCc1ccc(O)cc1`: 69.7 µM (active).
Turning to `O=C(O)c1cc(O)c2ccccc2c1O`, the AC50 was 51 µM (active).

Tested on in a further assay: not listed separately
The assay can be described thus: CCTE_Shafer_MEA_dev_spike_duration_mean: CCTE's Neural Network Formation Assay for Mean Spike Duration, Shafer Lab (AID 2284051).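 On AC50: potency for a decrease in mean network spike duration versus DMSO.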 The method in brief: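 Spontaneous activity was recorded on days 5, 7, 9 and 12 from rat cortical cultures grown on microelectrode arrays and dosed continuously from day 0, with media and compound renewed after the DIV 5 and 9 recordings. Network-spike duration was collapsed by area under the curve.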
With `COC(=O)[C@H](Cc1ccccc1)NC(=O)[C@@H](N)CC(=O)O` (H-Asp-Phe-OMe), the outcome was inactive.
Regarding `Cc1c(C(=O)c2c[nH]n(C)c2=O)ccc(S(C)(=O)=O)c1C1=NOCC1`, the molecule was called inactive.
The same measure, in the same setting: the same measure for `Cc1noc(NS(=O)(=O)c2ccc(N)cc2)c1C`: “inactive”.
Take `CCCCNS(=O)(=O)c1ccccc1`: the AC50 is 50.5 µM (active).
For `C[N+](C)(C)CCCNS(=O)(=O)C(F)(F)C(F)(F)C(F)(F)C(F)(F)C(F)(F)C(F)(F)C(F)(F)C(F)(F)F`, the AC50 is 2.58 µM (active) and the call was inactive.

Tested on in another assay: not listed separately
Kind of assay: CCTE_Shafer_MEA_dev_network_spike_duration_std: CCTE's Neural Network Formation Assay for Standard Deviation of Network Spike Duration, Shafer Lab (AID 2284052).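 Further: hits are decreases in network spike duration SD versus DMSO vehicle.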 The gist of the method:
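Network spike duration variability was collapsed across recordings on days 5, 7, 9 and 12 by trapezoidal area-under-curve and fitted downward against DMSO. Cultures were rat cortical neurons on PEI-coated MEA plates, dosed continuously from plating, refed with compound DIV 5/9.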
Turning to `COC(=O)[C@H](Cc1ccccc1)NC(=O)[C@@H](N)CC(=O)O` (H-Asp-Phe-OMe), the call was inactive.
`Cc1c(C(=O)c2c[nH]n(C)c2=O)ccc(S(C)(=O)=O)c1C1=NOCC1`: the call was inactive.
As to `Cc1noc(NS(=O)(=O)c2ccc(N)cc2)c1C`, the result was inactive.
Same read-out and setting: then `CCCCNS(=O)(=O)c1ccccc1`, with “inactive”.
Regarding `C[N+](C)(C)CCCNS(=O)(=O)C(F)(F)C(F)(F)C(F)(F)C(F)(F)C(F)(F)C(F)(F)C(F)(F)C(F)(F)F`, the molecule was classed as inactive.
